Compound activity (PubChem BioAssay)
Mito fusion act – inhibitors of mitochondrial division or activators of mitochondrial fusion. 0.23% of 320,000 active. Potency, µM (titrated, usually from 46.1 µM), inactives show at the top dose growth rescue (activation), most hits filed as activators. AID 485298. S. cerevisiae fusion-defective mutant growth rescue, CellTiterGlo 48 h; further: % of control where 0% means no effect; nearly all actives have a fitted effect of over 45% in size
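S. cerevisiae fusion-defective temperature-sensitive mutants (e.g. fzo1-1, mgm1-5) grown 48 h at 37C in YPEG (ethanol/glycerol non-fermentable) medium with 23 nl compound per well; growth rescue read as CellTiterGlo luminescence.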
gsp agonist – agonists of gsp mutant (McCune-Albright syndrome). AID 624287. gsp mutant cells, cAMP HTRF, 30 min. 0.13% of 340,000 active. Potency, µM (top dose mostly 76.9 µM), without a hit: top-dose activation (cAMP increase), most hits filed as activators; active means well fitted activation curve with a large enough effect; inconclusive means small, poorly fitted or top-dose-only effect, or another doubt; inactive means no such curve, though single readings can be large or run the other way; cell line not stated here;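 further: phosphodiesterase inhibitor Ro 20-1724 added with compounds to block cAMP breakdown; nearly all actives have a fitted effect of over 60% in size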
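Cells stably selected in G418 were plated at 2000/well, grown 16-24 hr, then given compounds in DMSO with the PDE inhibitor […] (300 uM solution added) for 30 min at 37C; cAMP was read by HTRF.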
gsp antag – antagonizes gsp, the McCune-Albright syndrome mutation; gsp-mutant cells, cAMP HTRF, 30 min; Potency, µM (top dose mostly 76.9 µM), for the others: top-dose activity change, negative = inhibition, usual class: inhibitors; 0.4% of 340,000 active; calls by dose curve; cell line not stated here;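 further: intracellular cAMP measured with PDE inhibitor Ro 20-1724 present during compound exposure; on the % scale 0 is the no-effect control and ±100 the full control effect; nearly all actives have a fitted effect of over 65% in size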
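HTRF cAMP read-out (cAMP-d2 plus anti-cAMP antibody-K in lysis buffer, 30 min RT). Before lysis, cells are exposed to compounds with […] for 30 min at 37C in DPBS containing Ca/Mg, BSA and Tween 20.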
FUS suppressor – rescues growth of FUS-expressing yeast; 0.24% of 390,000 active; S. cerevisiae FUS-expressing, growth rescue, OD600, 24 h; Potency, µM (top dose mostly 76.6 µM), most hits filed as activators;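 further: plate controls were DMSO vehicle for no effect and reference control for full effect; nearly all actives have a fitted effect of over 55% in size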
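Steps: raffinose overnight preculture; dilution to OD 0.005 in 2% galactose minimal medium; compound addition (concentration series); 24hr at 30C, 99% humidity; absorbance read at 600 nm.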
12-LOX inh – inhibitors of human 12S-lipoxygenase ALOX12 | P18054 | purified 12hLO, xylenol orange hydroperoxide absorbance | Potency, µM (doses to about 108 µM), for the others: at the top dose activity change, negative = inhibition, usual class: inhibitors | 1.1% of 580,000 active | AID 1671190; further: on the % scale 0 is the no-effect control and ±100 the full control effect
Target sequence (P18054 whole entry, looked up): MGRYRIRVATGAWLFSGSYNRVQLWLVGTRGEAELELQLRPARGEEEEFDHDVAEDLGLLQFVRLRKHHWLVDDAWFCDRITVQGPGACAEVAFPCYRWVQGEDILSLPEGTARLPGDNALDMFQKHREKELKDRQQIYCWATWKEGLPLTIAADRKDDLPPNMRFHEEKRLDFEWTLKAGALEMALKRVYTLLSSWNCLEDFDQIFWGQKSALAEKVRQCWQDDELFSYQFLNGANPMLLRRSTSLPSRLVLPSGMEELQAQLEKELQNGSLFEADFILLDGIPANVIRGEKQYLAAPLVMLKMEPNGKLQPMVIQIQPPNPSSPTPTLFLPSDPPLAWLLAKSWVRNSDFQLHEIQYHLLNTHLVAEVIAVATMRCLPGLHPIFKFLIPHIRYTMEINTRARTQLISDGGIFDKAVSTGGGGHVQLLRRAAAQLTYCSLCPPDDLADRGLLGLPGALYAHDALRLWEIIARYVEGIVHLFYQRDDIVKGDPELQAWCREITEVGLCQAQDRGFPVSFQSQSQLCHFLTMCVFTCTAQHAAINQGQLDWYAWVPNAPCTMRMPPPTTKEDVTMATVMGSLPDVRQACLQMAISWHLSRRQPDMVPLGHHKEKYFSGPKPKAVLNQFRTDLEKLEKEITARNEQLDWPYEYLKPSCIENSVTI
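Purified human 12hLO at 150 nM in 25 mM Hepes, 0.01% Triton X-100, pH 7.0, preincubated 15 min at room temperature with compound. Reaction started with 40 uM arachidonic acid, 30 min at room temperature. Hydroperoxide measured by Fe-xylenol orange, 573/405 nm absorbance ratio.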
* = called active by the depositor; i = inactive; ? = inconclusive; / = no result given; [ ] = another dose, or the depositor's remark. Rows were chosen to be rich in hits. Some 1.6% of all compounds tested hit in one or more screens of this group. Unless noted, the call rests on the fitted dose curve; in most records, active means well fitted curve in the direction sought with a large enough effect; inconclusive means small, poorly fitted or top-dose-only effect, or another doubt; inactive means no such curve, though single readings can be large; an effect the other way counts as inactive or inconclusive. Potency means the concentration at half of the fitted maximal effect.

SMILES	Mito fusion act	gsp agonist	gsp antag	FUS suppressor	12-LOX inh
O=C(NCCc1ccc(Cl)cc1)c1nc(-c2cccc(C(F)(F)F)c2)c2ccccn12	/	/	/	/	51%
CCOC(=O)c1c(NC(=O)c2ccccc2Cl)sc2c1CCc1ccccc1-2	11µM*	23%[15.4 µM]	?	i	?
COC(=O)c1cc(-c2ccco2)nc2ccccc12	/	/	/	/	14µM*
CN(CCO)C(=O)c1nc(-c2cccc3[nH]ccc23)no1	/	/	/	/	-22%
N#C/C(=C\C=C\c1ccco1)C(=O)NC1CCCCCC1	/	/	/	/	13µM*
COCCCn1c(C23CC4CC(CC(C4)C2)C3)n[nH]c1=S	-5%	2%	-6%	i	?
S=c1[nH]nc(-c2c[nH]c3ccccc23)o1	-4%	-5%	-3%	i	?
O=C(Nc1ccccc1)c1nc2ccccc2nc1N1CCOCC1	/	/	/	/	0%
COc1ccc2c(C)c(CC(=O)NCCCN3CCOCC3)c(=O)oc2c1	/	/	/	/	6%
CC(=O)c1c(C)[nH]c(C(=O)OCC(=O)Nc2cccc(S(=O)(=O)N3CCCC3)c2)c1C	-9%	-71%	32µM*	/	0%
CCOC(=O)N1CCN(CC(=O)Nc2ccc(F)cc2F)CC1	2%	7%	15%	i	-11%
O=C(O)c1ccc(SC(F)(F)F)cc1	/	/	/	/	-18%
CC(C)n1ncc2c(C(=O)Nc3cccc(C#N)c3)cc(C3CC3)nc21	16µM*	-3%	?	i	-2%
CC(=O)Nc1ccc2c(C(C(=O)O)N3CCN(c4cc(C)c5ccccc5n4)CC3)c[nH]c2c1 (stereo not given)	/	/	/	/	-22%
Cn1c(SCC(=O)NCc2ccc3c(c2)OCO3)nnc1-c1cc2ccccc2cc1O	3%	?	40µM*	i	1%
O=C(CSc1nc2ccccc2nc1N1CCCC1)Nc1ccc(Cl)cc1	-6%	12%	-1%	i	-6%
O=C1Nc2cc(C(=O)NCCN3CCCCCC3)ccc2S/C1=C/c1ccccc1F	/	-15%	/	?	28µM*
COc1cccc(-c2nc(CN(C)CC(=O)Nc3ccc(Br)cc3C)cs2)c1	/	/	/	/	30%
CC(/C=N/n1c(-c2ccncc2)n[nH]c1=S)=C\c1ccco1	5%	0%	-12%	?	7.1µM*
CN(C)c1ccnc(-c2ccccc2C(F)(F)F)n1	/	/	/	/	50µM*
Cc1ccc(C(=O)c2cc(O)c(O)c([N+](=O)[O-])c2)cc1	/	/	/	/	0.054µM*
Fc1ccc2nc(Nc3nc4cc5c(cc4s3)OCO5)sc2c1	9%	?	10%	i	11%
S=c1[nH]nc(-c2cccnc2)n1C1CCCCC1	-7%	15%	6%	i	-18%
O=C(c1cccnc1)N1CCc2cc(NS(=O)(=O)c3ccccc3)ccc21	/	/	/	/	15%
O=C(O)c1cc(-c2ccccc2)nc(-c2ccccc2)c1	2%	-36%	32µM*	i	152%
SMILES	Mito fusion act	gsp agonist	gsp antag	FUS suppressor	12-LOX inh
COc1ccccc1CNC(=O)c1cccc(N(C)C)c1	2%	-25%	-2%	i	1.8µM*
O=C(NCC1CCOCC1)c1cc(COc2ccc(F)cc2F)on1	-10%	?	13%	i	2%
CCOc1ccc(CNCCCSc2ncccn2)cc1	-3%	2%	13%	i	2%
CC(Sc1nnc(-c2nn(Cc3ccccc3)c(=O)c3ccccc23)o1)C(=O)N1CCCC1 (stereo not given)	/	/	/	/	26%
COc1ccc(N2C(=O)N3[C@H](c4ccc(Br)cc4)[C@@H]4C(=O)N(C(C)(C)C)C(=O)[C@@H]4[C@]3(Cc3ccccc3)C2=O)cc1	0%	/	-6%	13µM*	7%
Cc1noc(C)c1CSc1nc2ccccc2nc1NS(=O)(=O)c1ccc(Cl)cc1	16%	19%	32µM*	i	/
CC(C)(C)c1[nH]c2c(F)cccc2c1C=O	/	/	/	/	71%
CC1OCCC1=O (stereo not given)	/	/	/	/	9%[176 µM]
Cc1cc(=O)[nH]c(SCC(=O)C23CC4CC(CC(C4)C2)C3)c1C#N	12%	19%	35µM*	i	0%
COc1ccc(-c2c(C)oc3cc(OCCN4CCC(C(N)=O)CC4)ccc3c2=O)cc1OC	/	/	/	/	-27%
